SW480 rereplic: induces DNA re-replication in SW480 colon adenocarcinoma cells; SW480 DNA re-replication, Hoechst DNA content imaging, 48 h; Potency, µM (top dose mostly 46.1 µM), for inactives: top-dose re-replication activation, usual class: activators; 340,000 tested, 1.8% active; note: % of control where 0% means no effect; nearly all actives have a fitted effect of over 55% in size
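Quantitative HTS format with DMSO vehicle controls; 48 hr drug incubation at 37 C, then 40 min Hoechst staining and scanning imager measurement at 405 nm excitation.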
KB-3-1 cytotox: kills parental KB-3-1 adenocarcinoma cells | KB-3-1 viability, CellTiter-Glo ATP luminescence, 72 h | Potency, µM (series often up to 46.1 µM), most hits filed as cytotoxic | 400,000 tested, 1.4% active; note: % is set by controls: 0 for no effect and ±100 for the full control effect; nearly all actives have a fitted effect of over 60% in size
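KB-3-1 parental drug-naive adenocarcinoma cells in DMEM/10% FBS, incubated 72 h at 37 C with pin-transferred compounds across a concentration series. Viability by CellTiter-Glo luminescence; concentration-response curves fitted after normalization.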
KB-V1 cytotox: KB-V1 MDR subline cytotoxicity | Potency, µM (top dose mostly 46.1 µM), actives largely listed as cytotoxic | 400,000 tested, 3.4% active | KB-V1 MDR cells viability, CellTiter-Glo, 72 h; note: % is set by controls: 0 for no effect and ±100 for the full control effect; nearly all actives have a fitted effect of over 60% in size
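Compound-treated KB-V1 multidrug-resistant cells, 72 h, 37 degrees C; viability by CellTiter-Glo. Fitted qHTS curves give the values.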
HT1080 IDH1KD tx: HT-1080 IDH1 knockdown cell toxicity (counter line); 360,000 tested, 2% active; HT-1080 IDH1 knockdown viability, ATP luminescence, 48 h; Potency, µM (highest dose often 46.1 µM), without a hit: top-dose activity, negative = toxicity, usual class: cytotoxic;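 note: 0% = DMSO wells and -100% = cell-free medium wells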
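Cytotoxicity counter-line: IDH1KD HT-1080, 48 h, CellTiter-Glo. Curves classed by r2, magnitude and activity.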
HT1080NT lethal: kills 2HG-producing HT-1080-NT fibrosarcoma cells. Potency, µM (titrated, usually from 46.1 µM), for inactives: at the top dose activity, negative = less viability, usual class: cytotoxic. 360,000 tested, 1.6% active. AID 686970. HT-1080-NT fibrosarcoma viability, CellTiter-Glo ATP luminescence, 48 h;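 note: NT is the 2HG producing partner of a matched IDH1 knockdown line; 0% = DMSO-treated cells and -100% = media-only wells without cells; nearly all actives have a fitted effect of over 55% in size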
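A 48-hour cytotoxicity screen used HT-1080-NT cells plated 2 hours before compound delivery. ATP-based CellTiter-Glo luminescence measured viability, normalized to DMSO and no-cell controls.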
MCF10A rerep: DNA re-replication induction in MCF 10a cells. MCF 10A DNA re-replication, Hoechst nuclear intensity, 48 h. AID 624296. 350,000 tested, 2.9% active. Potency, µM (top dose mostly 46.1 µM), for the others: top-dose activity, positive = re-replication, most hits filed as activators; note: % of control where 0% means no effect; nearly all actives have a fitted effect of over 50% in size
Numbers without * were called inactive; i = inactive; u = inconclusive; x = no result given. Most compounds without a hit are left out; they make up all but 8% or so of the library. Calls come from the whole dose curve; as a rule, active = well fitted curve in the direction sought with a large enough effect; inconclusive = small, poorly fitted or top-dose-only effect, or another doubt; inactive = no such curve, though single readings can be large; an effect the other way counts as inactive or inconclusive. Potency is the fitted concentration of half-maximal effect.

SMILES | SW480 rereplic | KB-3-1 cytotox | KB-V1 cytotox | HT1080 IDH1KD tx | HT1080NT lethal | MCF10A rerep
COc1cc(Br)cc(/C=N/NC(=O)Cc2ccc(C(F)(F)F)cc2[N+](=O)[O-])c1O | 24% | u | i | 16µM* | u | u
CC(=O)C[n+]1cccc(Br)c1 | x | i | i | x | x | x
N#CCCN(Cc1ccccc1)C(=S)NC(=O)c1ccccc1 | u | i | u | 1.1µM* | 1.3µM* | 26%
COc1cc(OC)c(/C=C/c2ccccn2)c(OC)c1 | x | 5.2µM* | i | x | x | x
CSc1ccc(CNC(=O)Cc2ccc(NC(=O)C3=C(C)OCCS3)cc2)cc1 | 1% | 5.8µM* | u | 16µM* | u | u
Cc1cc(N2C(=O)C=CC2=O)c([N+](=O)[O-])cc1C | 16µM* | i | i | u | u | 18µM*
C#CCOCCOCCOCCNc1nc(N2CCN(C(=O)CCCCCCCCCCNC(=O)[C@H](CCCCN)n3cc(C)nn3)CC2)nc(N2CCN(C(=O)CCCCCCCCCCNC(=O)[C@@H]([C@H](C)O)n3cc(C)nn3)CC2)n1 | -2% | 21µM* | u | u | 10µM* | u
NC(=S)N/N=C/c1cccc(/C=N/NC(N)=S)c1 | 3% | i | i | 30% | 28% | 4%
COc1cc(C2C(C(C)=O)=C(O)C(=O)N2c2ccc(Br)cn2)ccc1O (stereo not drawn) | -14% | i | i | -5% | -1% | 3%

Screening results deposited in PubChem BioAssay by National Center for Advancing Translational Sciences (NCATS).
